In PubChem BioAssay (NCI) one finds growth data, which are given here for 39 compounds.

Values joined by “and” are separate entries in the source; they are usually repeats but may differ in a detail not shown here. Identical values can stand only once. The panel holds about 83,000 compounds, 20% with a hit somewhere; the sample as a whole holds those more often.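 How to read the values: 0–100, growth inhibition (40 = 60% inhibited); 0, no net growth; -100 to 0, cell death (-40 = 40% of starting cells died; -100 = all dead).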 Active and inactive are the calls of the source. The calls were made as follows: active = growth percent below 10; inactive = the rest.

One assay relates to HCT-15 colon. The experiment in a line: NCI-60 one-dose screen, 48 h (100 = growth as untreated, 0 = no growth, -100 = all killed). The following applies: 10 µM unless noted.
Consider `CC1CCCC(=O)O1` (stereo not drawn), for which the growth was 94.8% (inactive) and 99.7% (inactive).

`Cc1ccc(S(=O)(=O)NCN2C(=O)c3ccccc3C2=O)cc1`: the growth is 99.3% (inactive).

As for `O=C(N/N=C/c1cccc2ccccc12)C1CC1`, the growth is 107% (inactive) and 113% (inactive).

With `CN(C)CCCNC1=C(Cl)C(=O)c2ccccc2C1=O`, the growth is -62.2% (active) and -49.3% (active).

Take `COc1ccc2nc(Cl)cc(C)c2c1`: the growth was 99.2% (inactive) and 101% (inactive).

As to `CN(C)c1ccc(C(=C2C=CC(=[N+](C)C)C=C2)c2ccccc2Cl)cc1`, the growth is 6.9% (active) and -30.6% (active).

In the case of `OCc1ccccn1`, the growth is 109% (inactive).

Consider `Nc1ccccc1SC1CC(=O)N(c2cccc3ccccc23)C1=O` (stereo not drawn), for which the growth was 99% (inactive).

Consider `CC(=O)Nc1cccc2c1CCCC2`, for which the growth is 92.8% (inactive) and 96.5% (inactive).

Turning to `CCN1CCN(CCNc2nccc(-c3c(-c4cccc(O)c4)nc4sccn34)n2)S1(=O)=O`, the growth is 67.7% (inactive) and 59% (inactive).

For `NC(=O)c1ccccc1OCC(O)CO` (stereo not drawn), the growth is 98.1% (inactive).

For the compound `Nc1ccccc1Nc1ccccc1`, the growth was 86.8% (inactive) and 83.1% (inactive).

As for `N/C(=N\N=C\c1ccc2c(c1)OCO2)N/N=C\c1ccc2c(c1)OCO2`, the growth was 103% (inactive) and 93.7% (inactive).

For the compound `N#C/C(=C/c1c(O)ccc2ccccc12)C(N)=O`, the growth was 100% (inactive).

On to `Oc1ccc(/C=C/c2ccccc2)cc1`, for which the growth is 67.1% (inactive) and 68.2% (inactive).

`COc1ccc2ccccc2c1/C=N/N1CCCCC1`: the growth is 99.4% (inactive).

On to `O=C(Nc1cccc(-n2ccc3c(NC(=O)c4ccccc4)nccc32)c1)c1ccc(Cl)c(C(F)(F)F)c1`, for which the growth is -15.1% (active) and 34.3% (inactive).

For the compound `CCOc1ccc(Nc2c3ccccc3nc3ccccc23)cc1`, the growth was 91.1% (inactive) and 17.4% (inactive) and 22% (inactive).

For `CCOc1ccc2cc(-c3nn(CC4CCN(C)CC4)c4ncnc(N)c34)ccc2c1`, the growth was 76% (inactive) and 29.8% (inactive).

`C[N+](C)(C)CN1C(=O)c2ccccc2C1=O`: the growth is 103% (inactive).

With `S=C(S)N1CCCC1`, the growth is 107% (inactive).

Turning to `O=C1C2=C(C(=O)c3ccccc31)C(O)(S(=O)(=O)O)C(O)(S(=O)(=O)O)C1N=CC=CC21` (stereo not drawn), the growth is 32.3% (inactive) and 38.7% (inactive).

`Cc1cc(O)c2c(c1)C(=O)c1cc(O)cc(O)c1C2=O`: the growth was 98.9% (inactive) and 92.2% (inactive).

Consider `CCN(CC)CCC(CNc1ccnc2cc(Cl)ccc12)c1ccc(OC)cc1` (stereo not drawn), for which the growth is 42.6% (inactive) and 30.8% (inactive).

In the case of `O=[N+]([O-])c1ccc2nc3c4ccccc4c4ccccc4c3nc2c1`, the growth is 80.8% (inactive).

For the compound `COc1cc2nc(N3CCC[C@@H](NC(=O)C4COc5ccccc5O4)C3)nc(N)c2cc1OC` (stereo partly drawn), the growth was 101% (inactive) and 97.1% (inactive).

Take `NC(=S)NN=C1CCC(C2CCCCC2)CC1` (stereo not drawn): the growth was 61.9% (inactive) and 66.1% (inactive).

As for `CCOC(=O)c1sc(N)nc1-c1ccccc1`, the growth was 97.3% (inactive).

Regarding `Cc1ccc2nc3c(nc2c1)-c1cccc2cccc-3c12`, the growth is 75.1% (inactive).

On to `CC(C)N=c1cc2n(-c3ccc(Cl)cc3)c3ccccc3nc-2cc1Nc1ccc(Cl)cc1`, for which the growth is 14.9% (inactive) and 21% (inactive) and 6.17% (active).

Take `CCN(CC)CCCC(C)Nc1ccnc2cc(Oc3ccccc3)ccc12` (stereo not drawn): the growth is 52.7% (inactive) and 54.5% (inactive).

As for `CN1C(=O)C(N=Nc2ccc([N+](=O)[O-])cc2)SC1=S` (stereo not drawn), the growth is 51.7% (inactive) and 50.8% (inactive).

For `COc1ccccc1NC(=O)OCC#CCOC(=O)Nc1ccccc1OC`, the growth is 114% (inactive) and 88.6% (inactive).

In the case of `O[C@H](c1cc(C(F)(F)F)nc2c(C(F)(F)F)cccc12)[C@@H]1CCCCN1`, the growth is 70.8% (inactive) and 82.5% (inactive).

For `N#C/C(=C1C=C/C(=N/O)C(Br)=C/1)c1ccccc1`, the growth was 23.1% (inactive).

`CC1=C[C@H]2c3c(c(O)c(O)c4oc5cc(O)cc(O)c5c(=O)c34)[C@H](c3cc(O)c(O)c4oc5cc(O)cc(O)c5c(=O)c34)[C@H]2C(C)(C)C1`: the growth was 15.4% (inactive) and 3.72% (active).

Take `COc1ccc(/C(C#N)=C/c2ccccn2)cc1`: the growth is 96.2% (inactive) and 109% (inactive).

As for `CC(=O)Oc1cc(C(=O)O)cc(OC(C)=O)c1OC(C)=O`, the growth is 107% (inactive) and 101% (inactive).

For the compound `COc1ccc(Cn2c(NCCN=C(N)N)nc(=O)n(Cc3ccc(F)cc3)c2=O)cc1`, the growth was 103% (inactive) and 106% (inactive).

In another assay the test system is HT29 colon. Described as above. The following applies: 10 µM unless noted.
Take `CC1CCCC(=O)O1` (stereo not drawn): the growth was 106% (inactive) and 99.8% (inactive).

For `Cc1ccc(S(=O)(=O)NCN2C(=O)c3ccccc3C2=O)cc1`, the growth is 104% (inactive).

For the compound `O=C(N/N=C/c1cccc2ccccc12)C1CC1`, the growth was 102% (inactive) and 110% (inactive).

As for `CN(C)CCCNC1=C(Cl)C(=O)c2ccccc2C1=O`, the growth was -26% (active) and -31.7% (active).

As to `COc1ccc2nc(Cl)cc(C)c2c1`, the growth is 101% (inactive) and 105% (inactive).

For the compound `CN(C)c1ccc(C(=C2C=CC(=[N+](C)C)C=C2)c2ccccc2Cl)cc1`, the growth was -38.3% (active) and -24% (active).

On to `OCc1ccccn1`, for which the growth is 104% (inactive).

As for `Nc1ccccc1SC1CC(=O)N(c2cccc3ccccc23)C1=O` (stereo not drawn), the growth is 106% (inactive).

Take `CC(=O)Nc1cccc2c1CCCC2`: the growth is 92.8% (inactive) and 85.6% (inactive).

For `CCN1CCN(CCNc2nccc(-c3c(-c4cccc(O)c4)nc4sccn34)n2)S1(=O)=O`, the growth is 45.3% (inactive) and 50.4% (inactive).

For the compound `NC(=O)c1ccccc1OCC(O)CO` (stereo not drawn), the growth was 105% (inactive).

In the case of `Nc1ccccc1Nc1ccccc1`, the growth is 118% (inactive) and 97.4% (inactive).

`N/C(=N\N=C\c1ccc2c(c1)OCO2)N/N=C\c1ccc2c(c1)OCO2`: the growth was 88.4% (inactive) and 13% (inactive).

For `N#C/C(=C/c1c(O)ccc2ccccc12)C(N)=O`, the growth was 101% (inactive).

Take `Oc1ccc(/C=C/c2ccccc2)cc1`: the growth was 104% (inactive) and 84.8% (inactive).

Regarding `COc1ccc2ccccc2c1/C=N/N1CCCCC1`, the growth was 101% (inactive).

For `O=C(Nc1cccc(-n2ccc3c(NC(=O)c4ccccc4)nccc32)c1)c1ccc(Cl)c(C(F)(F)F)c1`, the growth is 43% (inactive).

Turning to `CCOc1ccc(Nc2c3ccccc3nc3ccccc23)cc1`, the growth was 98% (inactive) and 4.3% (active) and 10.5% (inactive).

In the case of `CCOc1ccc2cc(-c3nn(CC4CCN(C)CC4)c4ncnc(N)c34)ccc2c1`, the growth is 69.2% (inactive) and 9.92% (active).

As for `C[N+](C)(C)CN1C(=O)c2ccccc2C1=O`, the growth was 99.6% (inactive).

For `S=C(S)N1CCCC1`, the growth was 76.7% (inactive) and 22.4% (inactive).

Regarding `O=C1C2=C(C(=O)c3ccccc31)C(O)(S(=O)(=O)O)C(O)(S(=O)(=O)O)C1N=CC=CC21` (stereo not drawn), the growth was 46.6% (inactive) and 21.4% (inactive).

For `Cc1cc(O)c2c(c1)C(=O)c1cc(O)cc(O)c1C2=O`, the growth is 105% (inactive) and 99.6% (inactive).

In the case of `CCN(CC)CCC(CNc1ccnc2cc(Cl)ccc12)c1ccc(OC)cc1` (stereo not drawn), the growth was 26.4% (inactive) and 14% (inactive).

As for `O=[N+]([O-])c1ccc2nc3c4ccccc4c4ccccc4c3nc2c1`, the growth is 74.6% (inactive).

Turning to `COc1cc2nc(N3CCC[C@@H](NC(=O)C4COc5ccccc5O4)C3)nc(N)c2cc1OC` (stereo partly drawn), the growth is 109% (inactive) and 97.7% (inactive).

With `NC(=S)NN=C1CCC(C2CCCCC2)CC1` (stereo not drawn), the growth was 90% (inactive) and 79.7% (inactive).

Turning to `CCOC(=O)c1sc(N)nc1-c1ccccc1`, the growth is 96.8% (inactive).

On to `Cc1ccc2nc3c(nc2c1)-c1cccc2cccc-3c12`, for which the growth is 80.3% (inactive).

Turning to `CC(C)N=c1cc2n(-c3ccc(Cl)cc3)c3ccccc3nc-2cc1Nc1ccc(Cl)cc1`, the growth was 0.808% (active) and 6.25% (active) and -28.1% (active).

With `CCN(CC)CCCC(C)Nc1ccnc2cc(Oc3ccccc3)ccc12` (stereo not drawn), the growth was 30.1% (inactive).

Consider `CN1C(=O)C(N=Nc2ccc([N+](=O)[O-])cc2)SC1=S` (stereo not drawn), for which the growth was 64.4% (inactive) and 80.4% (inactive).

With `COc1ccccc1NC(=O)OCC#CCOC(=O)Nc1ccccc1OC`, the growth was 100% (inactive) and 103% (inactive).

With `O[C@H](c1cc(C(F)(F)F)nc2c(C(F)(F)F)cccc12)[C@@H]1CCCCN1`, the growth is 47.5% (inactive).

As for `N#C/C(=C1C=C/C(=N/O)C(Br)=C/1)c1ccccc1`, the growth was 8.98% (active).

`CC1=C[C@H]2c3c(c(O)c(O)c4oc5cc(O)cc(O)c5c(=O)c34)[C@H](c3cc(O)c(O)c4oc5cc(O)cc(O)c5c(=O)c34)[C@H]2C(C)(C)C1`: the growth was -1.98% (active) and -20.8% (active).

Turning to `COc1ccc(/C(C#N)=C/c2ccccn2)cc1`, the growth was 106% (inactive) and 103% (inactive).

Take `CC(=O)Oc1cc(C(=O)O)cc(OC(C)=O)c1OC(C)=O`: the growth is 114% (inactive) and 96.5% (inactive).

Take `COc1ccc(Cn2c(NCCN=C(N)N)nc(=O)n(Cc3ccc(F)cc3)c2=O)cc1`: the growth was 101% (inactive) and 100% (inactive).
